Measurements from ChEMBL document CHEMBL3988442, “University of Dundee, Small-Polar-MMV Screening Library” (2021).
The whole screen tested about 66,000 compounds, of which about 960 (1.5%) showed an effect of 50% or more. Shown is part of a subset that was picked to be rich in strong results.

Test system: Trypanosoma brucei
Experiment: Trypanosoma brucei 72 hour study
Assay type: functional, organism-based
Design: scale not given: in the data most compounds retested in dose-response had high values

CCOCCCn1c(NC(=O)c2scnc2C)nc2ccccc21
Percent Effect (30 µM, 30.03 µM): 105.1%

CCCn1c(NC(=O)CNC(=O)OCC)nc2ccccc21
Percent Effect (30 µM, 30.03 µM): -18.3%

CCN(CC)CCn1c(NC(=O)c2scnc2C)nc2ccccc21
Percent Effect (10 µM): 84.6%

CCOCCCn1c(NC(=O)c2cc(C)on2)nc2ccccc21
Percent Effect (10 µM): -33.65%

CCOCCCn1c(NC(=O)c2cnc(C)cn2)nc2ccccc21
Percent Effect (10 µM): -41.49%

CCOCCCn1c(NC(=O)c2ccnc(C)n2)nc2ccccc21
Percent Effect (10 µM): -13.79%

CCOCCCn1c(NC(=O)c2ccc(C)nc2)nc2ccccc21
Percent Effect (30 µM, 30.03 µM): 8.402%

CCOCCCn1c(NC(=O)c2cnn(C)c2)nc2ccccc21
Percent Effect (30 µM, 30.03 µM): 64.95%

CCOCCCn1c(NC(=O)c2cnc(C)s2)nc2ccccc21
Percent Effect (10 µM): -28.52%

Cc1noc(C)c1CN1CCOCC12CCN(c1ncccn1)CC2.O=C(O)C(F)(F)F
Percent Effect (30.3 µM, […]): -79.15%

O=C(O)C(F)(F)F.O=C1CCC2(CCCN(CCc3ccccc3)C2)N1Cc1cccnc1 (stereo not drawn)
Percent Effect (30.3 µM, […]): -16.68%

CN(C)C(=O)[C@H]1C[C@@H]2CN(S(=O)(=O)Cc3ccccc3)C[C@H]1O2
Percent Effect (30 µM, 30.03 µM): 24.58%

COc1ccc(CN2CCO[C@H]3[C@H](OCc4ccncc4)CC[C@@H]32)cc1.O=C(O)C(F)(F)F.O=C(O)C(F)(F)F
Percent Effect (30.3 µM, […]): -84.86%

Cc1nc(CN2CCCC2c2noc(C(C)C)n2)oc1C (stereo not drawn)
Percent Effect (30.3 µM, […]): 12.42%
Percent Effect (10 mM, 10 mM as filed; unlikely as a test dose): -15.34%

Cc1ccc(N(Cc2ccco2)C(=O)CC2=NN(C)C(=O)C2)cc1
Percent Effect (30 µM, 30.03 µM): -11.27%

COCC1N(C(=O)c2ccc3c(c2)OCCCO3)[C@H]2CC[C@]1(O)CC2 (stereo partly drawn)
Percent Effect (30.3 µM, […]): -35.32%

CNC(=O)C1CCN(C(=O)NCc2ccc(-c3ccn[nH]3)cc2)CC1
Percent Effect (30.3 µM, […]): -16.44%

NC(=O)C1CCN(C(=O)NCc2ccc(-c3ccn[nH]3)cc2)CC1
Percent Effect (30.3 µM, […]): -25.22%

O=C(NCc1ccc(-c2ccn[nH]2)cc1)N1CCC(N2CCCC2)C1 (stereo not drawn)
Percent Effect (30 µM, 30.03 µM): 50.84%

CN(C)C(=O)CC1CC2(CCN(Cc3ccoc3)CC2)c2ccccc21.O=C(O)C(F)(F)F (stereo not drawn)
Percent Effect (30 µM, 30.03 µM): -22.74%

CC(NCc1cn(CCC(N)=O)c2ccccc12)c1nncn1C (stereo not drawn)
Percent Effect (30.3 µM, […]): -49.32%

Cc1ccc(C(C)NCc2cn(CCC(N)=O)c3ccccc23)cc1C (stereo not drawn)
Percent Effect (30.3 µM, […]): 96.45%

CC(C)n1cnnc1CCNCc1cn(CCC(N)=O)c2ccccc12
Percent Effect (30.3 µM, […]): -18.24%

CC(CN1CCC2(CC1)N=C(c1cccnc1)NC2=O)c1ccccc1 (stereo not drawn)
Percent Effect (30 µM, 30.03 µM): 6.734%

COCC1CC2(CCN(C(=O)c3occc3C)CC2)CN1C(C)C.O=C(O)C(F)(F)F (stereo not drawn)
Percent Effect (30.3 µM, […]): -8.924%

CCCc1noc(CCC(=O)N2CCCC2c2ccsc2)n1 (stereo not drawn)
Percent Effect (30 µM, 30.03 µM): -44.02%

CCCc1noc(CN2CCCC2c2ccsc2)n1 (stereo not drawn)
Percent Effect (30 µM, 30.03 µM): 55.39%

CCCc1noc(CN2CCCC2c2noc(C3CC3)n2)n1 (stereo not drawn)
Percent Effect (30.3 µM, […]): -16.45%

CS(=O)(=O)NCc1cnc2n1CCN(Cc1cccs1)CC2.O=C(O)C(F)(F)F
Percent Effect (30 µM, 30.03 µM): -2.909%

CN(C)[C@H]1CN(C(=O)CCCc2ccc(F)cc2)C[C@@H]1C1CC1
Percent Effect (30 µM, 30.03 µM): 21.51%

N[C@H]1CN(C(=O)CCCc2ccc(F)cc2)C[C@@H]1C1CC1
Percent Effect (30 µM, 30.03 µM): 79.67%

O=C(O)[C@@H]1CN(C(=O)CCCc2ccc(F)cc2)C[C@H]1C1CC1
Percent Effect (30 µM, 30.03 µM): -8.475%

O=C(NCc1cccs1)[C@@H]1CC[C@@H]2[C@@H](CCN2c2ncccn2)O1.O=C(O)C(F)(F)F
Percent Effect (30 µM, 30.03 µM): -28.93%

COc1ccc(C(CN2CCN(C)CC2)Nc2ncccn2)cc1 (stereo not drawn)
Percent Effect (30 µM, 30.03 µM): -24.12%

CCC(Nc1ncccn1)c1cccnc1 (stereo not drawn)
Percent Effect (30 µM, 30.03 µM): -16.09%

CCC(Nc1ncccn1)c1ccc(OC)cc1 (stereo not drawn)
Percent Effect (30 µM, 30.03 µM): 62.75%

CCC(C)Oc1ccc(CNCCNS(C)(=O)=O)cc1Cl (stereo not drawn)
Percent Effect (30 µM, 30.03 µM): 0.13%

O=C(O)C(F)(F)F.O=C(O)C(F)(F)F.O=C1CC(c2ccncc2)C2(CCN(CCc3ccccc3)CC2)N1 (stereo not drawn)
Percent Effect (30 µM, 30.03 µM): 36.79%

CS(=O)(=O)N1CCC2(CC1)CC(NCC1CC1)c1ccccc12.O=C(O)C(F)(F)F (stereo not drawn)
Percent Effect (30.3 µM, […]): 3.499%

CN1CC2(CCCN(Cc3ccc(Oc4ccccc4)cc3)C2)OC1=O (stereo not drawn)
Percent Effect (30 µM, 30.03 µM): -7.898%

CN(Cc1cc(Br)cn1C)C(=O)Cc1cccnc1
Percent Effect (30 µM, 30.03 µM): 102.7%

CN(Cc1cc(Br)cn1C)C(=O)c1cccnc1
Percent Effect (30 µM, 30.03 µM): -39.03%

CN(Cc1cc(Br)cn1C)C(=O)Cc1cccc(O)c1
Percent Effect (30 µM, 30.03 µM): -57.62%

COc1ccc(CN2CC[C@H]3[C@H]2CC(=O)N3Cc2cccc(C)n2)cc1.O=C(O)C(F)(F)F.O=C(O)C(F)(F)F
Percent Effect (30.3 µM, […]): -40.33%

Cc1cc(N2CCN(C(=O)c3cc(Cl)c[nH]3)CC2)nc(C)n1
Percent Effect (30 µM, 30.03 µM): -21.87%

Cc1cc(N2CCN(C(=O)c3cc(Cl)c[nH]3)CC2)nc(N)n1
Percent Effect (30 µM, 30.03 µM): 109.2%

Cc1cc(N2CCN(C(=O)c3cc(Cl)c[nH]3)CC2)nc(C(C)C)n1
Percent Effect (30 µM, 30.03 µM): -55.97%

Cc1ccc(CN(CCCN(C)C)Cc2cnc(C)n2C)o1.O=C(O)CC(O)(CC(=O)O)C(=O)O
Percent Effect (30.3 µM, […]): -2.378%

CCn1c(C(=O)N2CCN(CC[S+](C)[O-])CC2)cc2ccccc21 (stereo not drawn)
Percent Effect (10 µM): -31.07%

CN(C)c1cccc(CNC(=O)Nc2cc(C#N)ccc2Cl)n1
Percent Effect (30.3 µM, […]): -223.5%

COc1ccc(NC(=O)NCc2cccc(N(C)C)n2)c(Cl)c1
Percent Effect (30.3 µM, […]): 103.9%

COCc1c(Cl)cccc1NC(=O)NCc1cccc(N(C)C)n1
Percent Effect (30.3 µM, […]): 55.78%

CC(=O)c1ccc(NC(=O)NCc2cccc(N(C)C)n2)cc1C
Percent Effect (30 µM, 30.03 µM): -17.1%

COc1cc(F)cc(NC(=O)NCc2cccc(N(C)C)n2)c1
Percent Effect (30.3 µM, […]): -613%

COc1ccc(C)c(NC(=O)NCc2cccc(N(C)C)n2)c1
Percent Effect (30.3 µM, […]): -277.4%

N#Cc1cccc(C(=O)N2CCC3(CCC(=O)N(C4CC4)C3)CC2)c1
Percent Effect (30 µM, 30.03 µM): -3.327%

O=C(O)C(F)(F)F.c1ccc(CN2CCc3c(CNc4nccs4)n[nH]c3C2)nc1
Percent Effect (30 µM, 30.03 µM): -34.93%

Cc1ccn(CCC(=O)N2CCCC2c2nnc(-c3scnc3C)o2)n1 (stereo not drawn)
Percent Effect (30.3 µM, […]): -1.608%

Cc1cnc(-c2nc(C3CCCN(Cc4ccccc4C)C3)no2)cn1.Cl (stereo not drawn)
Percent Effect (30.3 µM, […]): -19.46%

CCc1cc(-c2ccnc3c2ccn3C)nc(N2CCOCC2)n1
Percent Effect (30 µM, 30.03 µM): -28.1%

Cn1ccc2c(-c3cc(N4CCOCC4)ncn3)ccnc21
Percent Effect (30 µM, 30.03 µM): -20.01%

Cn1ccc2c(-c3cc(N)nc(N4CCOCC4)n3)ccnc21
Percent Effect (30 µM, 30.03 µM): 69.92%
